Compound activity deposited in PubChem BioAssay by National Center for Advancing Translational Sciences (NCATS).
Hits are enriched below; roughly 7.6% of the tested compounds scored in any of these assays.
p53 reactivator – qHTS assay for re-activators of p53 using a Luc reporter; H1299 p53-A138V BP100-luciferase reporter, luminescence, 24 h; Potency, µM (series often up to 92.2 µM), inactives show at the top dose activity change, positive = activation, most hits filed as activators; 0.063% of 320,000 active; AID 504706, 2011; note: potency is the fitted concentration of half-maximal effect; % of control where 0% means no effect; nearly all actives have a fitted effect of over 45% in size
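H1299 (p53-null), stable ts p53-A138V + BP100-Luc; 1000 cells/well, Opti-MEM/10% FBS; cpd 4 pt, 1:5; 24 h, 37 deg C, 5% CO2; detection reagent 10 min RT; luminescence.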
Giardia kill – Small Molecules that selectively kill Giardia lamblia: qHTS | Giardia lamblia trophozoite viability | AID 540267, 2011 | activity change, % at 7.66 µM, hits read low | 0.15% of 340,000 active; in the data active = activity change below about -80%; inconclusive = between about -30% and that limit;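 note: parasites exposed to compound for two days anaerobically before the ATP read; % is set by controls: 0 for no effect and ±100 for the full control effect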
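Luminescence from cellular ATP indicates surviving trophozoites (100 cells/well) following 48 hrs anaerobic compound treatment at 37 deg C; signal develops 15-30 min at room temperature.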
Gal4-VP16 FLuc – VP16 counterscreen qHTS for inhibitors of ROR gamma transcriptional activity; Potency, µM (highest dose often 53.6 µM), without a hit: top-dose activity, negative = inhibition, usual class: inhibitors; 3.5% of 310,000 active; Drosophila S2 Gal4-VP16 UAS-luciferase, luminescence, 20 h;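 note: Gal4-VP16 expression switched on by copper sulfate through the metallothionein promoter; potency is the fitted concentration of half-maximal effect; % is set by controls: 0 for no effect and ±100 for the full control effect; nearly all actives have a fitted effect of over 50% in size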
BRCA1 expr up – qHTS Assay to Identify Small Molecule Activators of BRCA1 Expression; 1.1% of 380,000 active; Potency, µM (series often up to 46.1 µM), inactives show at the top dose activation, actives largely listed as activators; MCF7-BRCA1-FFLuc reporter, luminescence, 48 h; response scale: scaled: vehicle 0%, 10 µM genistein 100%; note: potency is the fitted concentration of half-maximal effect; nearly all actives have a fitted effect of over 80% in size
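Cells: MCF7-BRCA1-FFLuc, 2000/well. Exposure: 48 h, 37 °C, 5% CO2. Read: luminescence, 15 min post-substrate. Controls: genistein 10 microM (maximal activation), DMSO (neutral).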
RORgamma inh – qHTS for inhibitors of ROR gamma transcriptional activity | Drosophila S2 Gal4-RORgamma UAS-luciferase reporter, 20 h | Potency, µM (series often up to 53.6 µM), inactives show at the highest dose activity change, negative = inhibition, actives largely listed as inhibitors | 5.4% of 310,000 active | AID 2551, 2010; note: potency is the fitted concentration of half-maximal effect; % is set by controls: 0 for no effect and ±100 for the full control effect; nearly all actives have a fitted effect of over 60% in size
Target sequence (P51450 whole entry, looked up, the tested form may be a part): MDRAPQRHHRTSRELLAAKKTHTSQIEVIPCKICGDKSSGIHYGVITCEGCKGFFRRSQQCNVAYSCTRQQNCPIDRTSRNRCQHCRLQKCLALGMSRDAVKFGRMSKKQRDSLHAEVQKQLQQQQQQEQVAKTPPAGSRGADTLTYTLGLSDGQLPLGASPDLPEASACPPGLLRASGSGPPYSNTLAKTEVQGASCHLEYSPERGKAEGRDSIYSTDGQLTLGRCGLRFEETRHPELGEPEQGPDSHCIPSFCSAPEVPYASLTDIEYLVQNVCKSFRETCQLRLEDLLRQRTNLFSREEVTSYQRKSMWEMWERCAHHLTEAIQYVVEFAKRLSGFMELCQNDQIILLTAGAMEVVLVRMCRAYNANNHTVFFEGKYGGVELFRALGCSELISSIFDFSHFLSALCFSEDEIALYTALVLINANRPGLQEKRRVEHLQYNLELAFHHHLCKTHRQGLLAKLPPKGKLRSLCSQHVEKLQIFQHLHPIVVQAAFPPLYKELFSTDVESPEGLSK
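Compounds are pin-transferred onto Drosophila Schneider cells expressing a copper-inducible Gal4–ROR gamma transactivation domain fusion. After 1 hr, copper sulfate is added to 700 uM final; luciferase is read 20 hr later.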
ELG1 repair inh – qHTS screen for small molecules that inhibit ELG1-dependent DNA repair in human embryonic kidney (HEK293T) cells expressing luciferase-tagged ELG1; HEK293T ELG1-luciferase reporter, luminescence, 16 h; DNA damage induced by 5-fluorouridine; Potency, µM (series often up to 46.1 µM), without a hit: at the highest dose activity change, negative = inhibition, hits mostly inhibitors; 2.3% of 330,000 active; note: potency is the fitted concentration of half-maximal effect; % is set by controls: 0 for no effect and ±100 for the full control effect; nearly all actives have a fitted effect of over 55% in size
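In this reporter screen, reduction of luminescence relative to DMSO vehicle indicated activity. Compounds and 5-fluorouridine were added together to 2,000 cells per well, incubated for 16 hr at 37 °C, then developed with ONE-Glo.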
An asterisk follows results filed as active; ? = inconclusive; . = not tested or not shown; [ ] = another dose, or the depositor's remark. Unless noted, calls come from the whole dose curve; as a rule, active = well fitted curve in the direction sought with a large enough effect; inconclusive = small, poorly fitted or top-dose-only effect, or another doubt; inactive = no such curve, though single readings can be large; an effect the other way counts as inactive or inconclusive.

SMILES	p53 reactivator	Giardia kill	Gal4-VP16 FLuc	BRCA1 expr up	RORgamma inh	ELG1 repair inh
CC1=C(C(=O)OC(C)C)C(c2ccc(C)o2)NC(=O)N1 (configuration not stated)	-4%	5	-2%	6%	4%	4%
O=c1ccc2ccc(Oc3ccc([N+](=O)[O-])cc3[N+](=O)[O-])cc2o1	-24%	.	?	.	10µM*	?
COc1ccc(C2CC(c3ccc(F)cc3)n3nc(NC(=O)c4ccco4)nc3N2)cc1 (configuration not stated)	-8%	-4	13µM*	-11%	7.1µM*	-9%
Cc1c(Cl)cccc1NC(=O)C1CCN(c2cnccn2)CC1	-1%	10	4%	0%	1%	13%
CCCN1C(=O)c2ccc(C(=O)Nc3cc(C)on3)cc2C1=O	5%	-20	-3%[0.365 µM]	38%	3%	?
COc1cc(-c2nnc(-c3cccs3)o2)cc(OC)c1OC	3%	3	-9%	0%	24%	?
Cc1ccc(C(=O)CC(=O)c2ccc(C(C)(C)C)cc2)cc1	6%	-15	?	?	?	?
CC1CCN(C(=O)Cn2cc(C(F)(F)F)ccc2=O)c2ccccc2S1 (configuration not stated)	-2%	-7	.	0%	.	0%
COc1ccc(-c2cc(C(=O)OC(C)C(=O)Nc3c(C)n(C)n(-c4ccccc4)c3=O)c3ccccc3n2)cc1 (configuration not stated)	1%	4	-21%	52%	20%	15µM*
Cc1ccc(Cn2c(SCC(=O)N3CC(=O)Nc4ccccc43)nc3ccccc3c2=O)cc1	-13%	14	?	-52%	1.6µM*	?
CC(C)[C@H](NS(=O)(=O)c1ccc2c(c1)OCCO2)C(=O)OCC(=O)Nc1cc(Cl)ccc1Cl	4%	14	?	-15%	8%	18µM*
CC1(C)Cc2c(c(-c3ccco3)nc3sc4c(NCC5CCCO5)ncnc4c23)CO1 (configuration not stated)	-19%	57	-19%	-40%	-9%	7.3µM*
Cc1ccc(C(=O)N/N=C/c2ccc(-c3cccc(C(F)(F)F)c3)o2)cn1	2%	-2	10µM*	-70%	3.5µM*	?
COc1cc(-c2noc(CCCC(=O)Nc3cccnc3)n2)cc(OC)c1OC	3%	5	1%	1%	0%	-17%
Cc1ccccc1N1C(=O)CC(Sc2nnc(-c3ccccc3)o2)C1=O (configuration not stated)	-57%	7	4µM*	-29%	3.2µM*	16%
CC(=O)c1c(C)[nH]c(C(=O)N2CCN(c3ccc(F)cc3)CC2)c1C	2%	11	-8%	-66%	-18%	-8%
Cc1ccc(CNC(=O)Cn2c(=O)n(Cc3ccc(F)cc3)c(=O)c3sc4ccccc4c32)cc1	.	.	.	2%	.	.
Cc1ccc2nc(SCC(=O)NC(=O)NCc3ccco3)[nH]c2c1	-6%	-17	18µM*	-4%	21%	-19%
C(=Nc1ccc(Nc2ccccc2)cc1)c1ccc2ccccc2c1	14%	-6	13µM*	4%	?	-17%
N#C/C(=C\C=C\c1ccccc1[N+](=O)[O-])C(=O)NCc1ccccc1	-11%	-7	?	-92%	14µM*	?
CC(=O)NC(Cc1cc(C)ccc1C)C(=O)N1CCN(C(=O)Nc2ccc(C(C)=O)cc2)CC1 (configuration not stated)	-5%	9	.	28%	-13%[0.365 µM]	?
COc1ccc(C2N(c3ccc(OC)cc3)C(=S)N3CCCN23)cc1 (configuration not stated)	8%	-6	-4%	-13%	0%	-2%
CN(Cc1ccccc1)c1ncnc2ccc(Br)cc12	-6%	-12	-6%	-34%	-35%	18µM*
CCOc1ccc(Nc2nc3ccccc3n2C)cc1	.	5	.	2.5µM*	.	.
Cc1nc2cc(C(=O)NCc3ccc4c(c3)OCO4)ccc2n1-c1ccc(Br)cc1	-3%	7	-7%	-47%	32%	-16%
SMILES	p53 reactivator	Giardia kill	Gal4-VP16 FLuc	BRCA1 expr up	RORgamma inh	ELG1 repair inh
CCOC(=O)c1sc(NC(=O)c2cc3c(s2)CCC(C)C3)nc1C (configuration not stated)	-2%	-11	0%	-92%	0.25µM*	?
CCN(CC)S(=O)(=O)c1cccc(-c2nnc(SCc3nnc(-c4cccs4)o3)n2N)c1	-15%	6	-7%	0%	?	21µM*
O=C(NNC(=O)[C@@H]1CCCC[C@@H]1C(=O)O)c1cccs1	7%	-8	24%	-29%	30%	12%
Cc1c(NC(=O)c2cc(-c3ccccc3)nc3ccccc23)c(=O)n(-c2ccccc2)n1C	-9%	-23	.	-16%	.	5.8µM*
CC(NC(=O)c1cccc(OC2CCN(C(=O)C3CC3)CC2)c1)c1ccc(F)cc1 (configuration not stated)	-6%	-1	-7%	-11%	-4%	-12%
COCCNC(=O)c1cnn2c1NC(c1ccco1)CC2C(F)(F)F (configuration not stated)	-1%	27	-7%	55%	25%	1%
COCC(C)NC(=S)NCCc1ccc(Cl)cc1Cl (configuration not stated)	5%	-5	3.5µM*	-3%	1µM*	-4%
Nc1c2c3c(sc2nc(=O)n1N)CCCC3	-3%	1	-2%	-12%	12%	14%
COc1ccc2c(C)cc(=O)oc2c1OCC(O)CN1CCOCC1 (configuration not stated)	.	.	.	10%	.	.
O=C(CCSc1ccccc1)Nc1nnc(-c2ccccc2)o1	3%	17	11µM*	0%	10µM*	0%
Nc1c(Cl)cc(C2=NCCn3c2c2ccc(C(F)(F)F)cc2[n+]3[O-])cc1Cl	-9%	-94*	.	-53%	.	3%
O=C(/C=C/c1cn(-c2ccccc2)nc1-c1cccnc1)N1CCCCC1	-2%	-23	11%	-12%	21%	-28%
O=C1CN(C(=O)COc2ccc([N+](=O)[O-])cc2Cl)c2ccccc2N1	-1%	?	.	11µM*	.	8%
O=S(=O)(/N=C/N1CCOCC1)c1ccc(Cl)cc1	0%	-6	-3%	1%	-8%	0%
c1ccc(CCc2ccncc2)cc1	-2%	-10	6%	-2%	-32%	11%
CC(OC(=O)c1cnc(Cl)c(Cl)c1)C(=O)NCc1ccccc1 (configuration not stated)	1%	-8	.	-18%	.	?
O=C(Nc1ccccc1N1CCCCC1)c1cccc([N+](=O)[O-])c1	1%	-25	-3%	-44%	11%	-19%
S=C(NNc1ccc2ccccc2c1)NC1CCCCC1	?	3	2.8µM*	-58%	2.8µM*	?
COC(=O)Cn1ncc2c(C)n(Cc3ccccc3)c(C)c2c1=O	7%	11	?	?	?	?
Cc1noc(C)c1S(=O)(=O)N(C)C[C@H]1Oc2ccc(NC(=O)Cc3ccccc3)cc2C(=O)N([C@H](C)CO)C[C@@H]1C	2%	-1	.	-12%	.	-15%
